3CLpro inhibitor = SARS-CoV 3CLpro protease inhibition; hit rate 0.14% among 290,000; recombinant SARS-CoV 3CLpro, quenched FRET peptide cleavage; AID 1706; inhibition, % at 6 µM; P0C6X7; in the data active = inhibition above about 12%
BoNT F protease = BoNT F light chain protease inhibition. Multiplex microsphere protease cleavage assay, flow cytometry. hit rate 0.22% among 360,000. inhibition, % at 10 µM; in the data active = inhibition above about 35%, passing the limit was not always enough; inconclusive = no clear call, values can overlap the other calls; note: plate controls were buffer without enzyme for full effect and enzyme alone for no effect
CCHF vOTU inh-1 = CCHFV vOTU protease inhibition; Pep-AMC fluorescence; inhibition, % at 11.5 µM; hit rate 0.55% among 370,000; AID 651958; note: 0% = vehicle wells with enzyme and 100% = no enzyme wells
BoNT-A LC inh2 = BoNT A light chain protease inhibition; hit rate 0.17% among 360,000; inhibition, % at 10 µM; multiplex microsphere protease substrate cleavage, flow cytometry; in the data active = inhibition above about 30%; inconclusive = no clear call, values can overlap the other calls; note: plate controls were buffer without enzyme for full effect and enzyme alone for no effect
Anthrax LF inh2 = inhibitors of Bacillus anthracis lethal factor protease; AID 588501; hit rate 0.12% among 360,000; multiplex microsphere protease cleavage assay, LF; inhibition, % at 10 µM; in the data active = inhibition above about 30%; inconclusive = no clear call, values can overlap the other calls; note: plate controls were buffer without enzyme for full effect and enzyme alone for no effect
Target sequence (P15917 whole entry, looked up): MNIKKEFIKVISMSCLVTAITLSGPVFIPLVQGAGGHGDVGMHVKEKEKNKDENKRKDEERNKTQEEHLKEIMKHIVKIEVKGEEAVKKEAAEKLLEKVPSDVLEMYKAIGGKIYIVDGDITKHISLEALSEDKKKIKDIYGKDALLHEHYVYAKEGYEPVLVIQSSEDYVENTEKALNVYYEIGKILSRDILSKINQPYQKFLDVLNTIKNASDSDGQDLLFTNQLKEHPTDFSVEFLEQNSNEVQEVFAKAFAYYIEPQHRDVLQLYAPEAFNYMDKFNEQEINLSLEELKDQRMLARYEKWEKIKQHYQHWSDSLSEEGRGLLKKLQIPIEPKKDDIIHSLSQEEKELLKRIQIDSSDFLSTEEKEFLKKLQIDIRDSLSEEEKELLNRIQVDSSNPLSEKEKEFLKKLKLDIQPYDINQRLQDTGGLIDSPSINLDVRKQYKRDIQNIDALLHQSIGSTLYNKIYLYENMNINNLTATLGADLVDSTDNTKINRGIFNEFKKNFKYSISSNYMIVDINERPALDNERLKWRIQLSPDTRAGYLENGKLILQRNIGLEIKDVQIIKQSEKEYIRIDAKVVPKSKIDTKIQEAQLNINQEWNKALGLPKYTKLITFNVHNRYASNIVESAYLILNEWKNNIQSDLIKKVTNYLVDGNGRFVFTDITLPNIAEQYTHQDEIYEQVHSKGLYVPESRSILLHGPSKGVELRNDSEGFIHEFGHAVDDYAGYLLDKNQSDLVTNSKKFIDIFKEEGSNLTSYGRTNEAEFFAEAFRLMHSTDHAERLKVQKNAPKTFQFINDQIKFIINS
Autofluor counter = flagged as autofluorescent in microsphere protease counterscreen. hit rate 3.1% among 360,000. fluorescence intensity (concentration not given with the values). compound autofluorescence counterscreen, microsphere flow cytometry; stronger effect = higher value; in the data active = fluorescence intensity above about 16000; inconclusive = no clear call, values can overlap the other calls
CCHF vOTU inh-2 = confirmation of CCHF virus vOTU protease inhibitors; Recombinant CCHFV vOTU, Pep-AMC fluorescence; hit rate 17% among 1,900; shares compounds with CCHF vOTU inh-1; inhibition, % at 11.5 µM
* = called active by the depositor; ? = inconclusive; nt = no result given; ! = not active in a repeat. An excerpt weighted towards active compounds, which were near 3.9% of everything screened. Cut-off read from the data, not from the text of the source, unless noted: active = inhibition above about 30%; inactive = the rest.

SMILES	3CLpro inhibitor	BoNT F protease	CCHF vOTU inh-1	BoNT-A LC inh2	Anthrax LF inh2	Autofluor counter	CCHF vOTU inh-2
CCCCCCCCN1C(=O)[C@H](CC(=O)NCCc2ccccc2OC)C[C@@]2(C(=O)OC)CCCCC=C12	nt	3	47*	0	-6	4135	10
CCOc1ccccc1N(C)C(=O)c1cc2c(=O)n(CC)c3ccccc3c2s1	0	4	10	0	2	3097	nt
CCOC(=O)c1c(CN(C)C)n(C)c2c(O)c(N=NC(N)=O)c3ccc(Br)cc3c12	-4	?	36*	-2	-6	3949	13
CC(C)Oc1ccc(C(=O)CCN2CCCCC2)cc1	-2	-7	-5	0	2	6870	nt
O=C1C(=O)c2cccnc2-c2ncccc21	nt	-7	111*	-1	0	5831	86*
Cc1nc2scc(C)n2c(=O)c1S(=O)(=O)Nc1ccc(OC(F)(F)F)cc1	2	4	40*	1	6	5489	-4
Cc1ccccc1CN1CCCNC1=O	-2	0	-5	1	-2	10623	nt
CCOc1ccccc1N(C)C(=O)c1ccc2c(=O)n3c(nc2c1)CCCCC3	1	-4	-3	0	3	3998	nt
Cc1nc2c(o1)C(=O)c1ccccc1C2=Nc1ccccc1	nt	-5	41*	0	-8	2983	53*
CCN(CC)CCCN(Cc1cc2cc3c(cc2[nH]c1=O)OCO3)C(=O)Nc1ccccc1OC	4	7	-15	0	-3	2903	nt
CC(C)(C)c1ccc(OCCC(=O)OCC(=O)NCc2ccccc2)cc1	nt	-11	27	-4	-3	5875	nt
Cc1ccc(S(=O)(=O)Nc2ccc(Nc3nccn4c(-c5cccc(OC(F)(F)F)c5)cnc34)cc2)cc1	nt	1	30*	-1	-2	3932	-5
Oc1ccc(NCc2cccc(OCc3ccc(F)cc3)c2)cc1	-3	-16	89*	-1	-8	4476	16
O=C(O)c1ccccc1-c1c2cc(I)c(=O)c(I)c-2oc2c(I)c(O)c(I)cc12	nt	38*!	37*!	64*	33*	3911	39*
CNc1ccc(Br)cc1C(O)c1ccccc1 (stereo not drawn)	6	?	9	?	4	5025	nt
CCc1nnc(NS(=O)(=O)c2ccc(Nc3ccc([N+](=O)[O-])c4nonc34)cc2)s1	6	-12	31*	-2	-8	4690	6
CCCCCC(=O)N1C[C@@H](n2cc(-c3ccc(F)cc3)nn2)[C@H](O)C[C@@H]1c1ccc(Cl)cc1	nt	2	34*	0	-7	3184	5
O=C(O)COc1ccccc1/C=N/NC(=O)Cc1csc(Nc2cccc(C(F)(F)F)c2)n1	5	-6	32*	-1	-6	4784	-2
CCCCNc1ccc2nsnc2c1[N+](=O)[O-]	-4	-6	57*	0	2	2486	-6
Cc1cc[n+](-c2[nH]c(=O)sc2/C=N/N=C(\[O-])c2ccncc2)cc1	-3	-2	31*	1	-2	5304	-18
O=C1CC(NCc2ccncc2)C(=O)N1c1ccccc1 (stereo not drawn)	-4	-6	35*	1	0	3557	-9
CCCCCCCCN1C(=O)[C@@H](CC(=O)NCCCOC)C[C@@]2(C(=O)OC)C1=C[C@H](C(C)C)O[C@@H]2C1CC1	nt	nt	17	nt	nt	nt	nt
COc1cccc(C(=O)NC2CC3CCCC(C2)N3CC(=O)Nc2ccccc2)c1 (stereo not drawn)	6	-4	-2	1	-3	3307	nt
O=C(CN1CCOCC1)NCc1ccccc1	-10	2	nt	0	-4	7755	nt
CSCCC(NC(=O)c1ccccc1Cl)C(=O)N1CC(C)OC(C)C1 (stereo not drawn)	nt	-4	3	0	-3	4012	nt
SMILES	3CLpro inhibitor	BoNT F protease	CCHF vOTU inh-1	BoNT-A LC inh2	Anthrax LF inh2	Autofluor counter	CCHF vOTU inh-2
COCCNC(=S)N1C[C@H]2CON(C)[C@H]2C[C@H]1c1ccccc1Br	nt	nt	33*	nt	nt	nt	-21
CCC(NC(=O)c1ccc2c(c1)c(C)c(C)n2Cc1ccc(Cl)cc1)c1ccccc1 (stereo not drawn)	nt	nt	10	nt	nt	nt	nt
Cc1c(C(=O)NC2CC(C)(C)NC(C)(C)C2)oc2c(Cl)cccc12	nt	-3	7	1	-2	4114	nt
COc1ccc(OC)c(NS(=O)(=O)c2ccc(Br)s2)c1	2	nt	nt	nt	nt	nt	nt
CCN1C(=O)/C(=C/c2ccc(C)s2)NC1=S	2	-5	31*	6	7	2768	-14
O=C(Nc1ccc(N2CCOCC2)cc1N1CCOCC1)c1ccc([N+](=O)[O-])cc1Cl	-4	-1	-3	1	-2	5620	nt
O=C1C(=Cc2cn(-c3ccccc3)nc2-c2ccc(OCc3ccc(Cl)cc3)cc2)SC(=S)N1CCS(=O)(=O)O	nt	16	34*	0	-1	3288	25
Cc1csc(NC(=O)C2CCN(C(=O)CSc3nnc(C)n3Cc3ccccc3)CC2)n1	-5	-6	-3	?	1	20510*	nt
CCCCOCCCNC(=O)C[C@@H]1C(=O)N2CCCC3=C2[C@@]1(C(=O)OC)CCCC3	nt	nt	-3	nt	nt	nt	nt
CCOC(=O)[C@]12CCC=C1N(Cc1ccc(Cl)cc1Cl)C(=O)[C@H](CC(=O)NCc1ccc(C)o1)C2	nt	-1	34*	-2	-10	4226	-11
COCc1cc(N2CCN(C(=O)OC(C)(C)C)C[C@@H]2C)ccc1N1C[C@@H](C)O[C@@H](C)C1	nt	nt	27	nt	nt	nt	nt
CCOC(=O)C1(C)C=C(Nc2ccc(O)cc2)C(=O)N1c1ccc(O)cc1 (stereo not drawn)	3	-1	91*	-1	-1	2072	-15
O=C(c1ccc(Br)s1)N1CCCC1	6	11	-24	1	1	8427	nt
O=c1c2ccccc2nc(/C=C/c2ccccc2)n1-c1ccccc1O	7	21	-6	3	11	4092	nt
O=C(CSc1nnc(COc2ccc(Cl)cc2)n1Cc1ccco1)Nc1ccc2c(c1)OCO2	nt	nt	2	nt	nt	nt	nt
CCC(C(=O)N1CCN(c2ccccc2OC)CC1)c1ccccc1 (stereo not drawn)	5	-8	-1	-1	-1	1957	nt
COc1c(/C=N/NC(=O)c2ccncc2)c(CCN(C)C(C)=O)cc2c1OCO2	0	?	4	-1	-15	3591	nt
CC(NC1=CC(=O)c2cccnc2C1=O)C(O)c1ccccc1 (stereo not drawn)	nt	2	101*	1	-10	3807	94*
CCN1/C(=C\C=C(C(C)=O)C(C)=O)Sc2ccccc21	2	1	37*	0	0	3116	25
CC(C)Oc1ccc(CN2CCC2(C)C(=O)Nc2ccc3c(c2)OCO3)cc1 (stereo not drawn)	nt	-9	34*	-1	-3	3702	-10
Clc1ccc(-c2nnc(-c3ccccc3)o2)c(Cl)c1	-1	-2	22	1	-1	9453	nt
COC(=O)C1=C(C)N(Cc2ccc(C(F)(F)F)cc2)C(=NCC2CC2)NC1c1cccc(Cl)c1 (stereo not drawn)	nt	nt	20	nt	nt	nt	nt

Compound activity as filed in PubChem BioAssay.
